Shown are actives, neighbours in structure and some others; about 11% of the full set was active somewhere.
Vaccinia Venus = inhibitors of vaccinia virus (Venus reporter); Vaccinia virus Venus reporter expression, fluorescence; Potency, µM (titrated, usually from 36.5 µM), for the others: top-dose activity change, negative = inhibition, most hits filed as inhibitors; actives 0.46% (n = 330,000); AID 720580; calls by dose curve; tested in A549 cells; also: potency is read from the fitted curve at half-maximal effect; % is scaled to controls: 0 for no effect and ±100 for the full control effect; nearly all actives have a fitted effect of over 30% in size
Pf growth 48h = inhibits P. falciparum growth in the first generation, 48 h; P. falciparum luciferase growth in erythrocytes, 48 h; AID 504832; Potency, µM (series often up to 28.7 µM), for the others: at the highest dose activity change, negative = inhibition, hits mostly inhibitors; actives 5.9% (n = 310,000); also: potency is read from the fitted curve at half-maximal effect; % is scaled to controls: 0 for no effect and ±100 for the full control effect
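Erythrocytes infected with P. falciparum carrying an integrated firefly luciferase reporter (2% hematocrit, 0.1% parasitemia final) were exposed to compounds in RPMI 1640 with 0.5% Albumax at 37 C, 5% CO2. Growth inhibition was scored as reduced luminescence.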
HCV inh = HCV inhibition; Huh7.5.1 HCVcc-Cre infection, luciferase reporter, 44 h; Potency, µM (doses to about 41.8 µM), without a hit: at the highest dose activity change, negative = inhibition, most hits filed as inhibitors; actives 3.4% (n = 340,000); AID 651820; also: potency is read from the fitted curve at half-maximal effect; % is scaled to controls: 0 for no effect and ±100 for the full control effect
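A cell-based infection assay in which seeded cells (1,000 per well) receive test compound after 4 h, are inoculated with HCVcc-Cre at approximately 0.5 moi, and are incubated 44 h before luminescence detection.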
VACV mCherry inh = inhibitors of vaccinia virus infection (mCherry reporter signal). Vaccinia virus mCherry reporter infection, fluorescence. Potency, µM (highest dose often 36.5 µM), for inactives: at the highest dose activity change, negative = inhibition, hits mostly inhibitors. actives 0.63% (n = 310,000). AID 720579; calls by dose curve; tested in A549 cells; also: potency is read from the fitted curve at half-maximal effect; % is scaled to controls: 0 for no effect and ±100 for the full control effect; nearly all actives have a fitted effect of over 35% in size
Pf growth 96h = inhibits malaria parasite growth, 96 h; P. falciparum luciferase reporter growth, 96 h; Potency, µM (top dose mostly 28.7 µM), for inactives: top-dose activity change, negative = inhibition, most hits filed as inhibitors; actives 6.9% (n = 320,000); AID 504834; also: potency is read from the fitted curve at half-maximal effect; % is scaled to controls: 0 for no effect and ±100 for the full control effect
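96 h incubation, 37 C, 5% CO2, of luciferase-reporter P. falciparum-infected RBCs (2% hematocrit, 0.05% parasitemia final) with test compounds; endpoint luminescence.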
NS1 function inh = influenza NS1 inhibition; Potency, µM (top dose mostly 46.1 µM), for the others: at the highest dose activity, positive = more growth; actives 0.4% (n = 270,000); calls by dose curve; also: potency is read from the fitted curve at half-maximal effect; actives are rising curves; nearly all actives have a fitted effect of over 50% in size
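Read-out: OD600 growth recovery of NS1-expressing budding yeast. Cells grown overnight at 30C in -URA glucose medium, washed, resuspended and diluted 1:100 in 2% galactose assay medium, pH 6.0. Same strain lacking NS1 served as positive control.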
NS1 inh valid = validation of influenza NS1 protein function inhibitors; shares compounds with NS1 function inh; activity change, negative = inhibition, % at 32.9 µM; 1,400 tested, under 10 active; influenza NS1 function cell assay, 15-point titration; calls by dose curve; also: 0% is about no effect
* marks the source's active call; other numbers are inactive results; i = inactive; ? = inconclusive; . = not tested or not shown; [ ] = another dose, or the depositor's remark. Unless noted, calls follow the shape of the dose curve; as a rule, active = well fitted inhibition curve with a large enough effect; inconclusive = small, poorly fitted or top-dose-only effect, or another doubt; inactive = no such curve, though single readings can be large or run the other way.

SMILES	Vaccinia Venus	Pf growth 48h	HCV inh	VACV mCherry inh	Pf growth 96h	NS1 function inh	NS1 inh valid
Cc1cccn2c(NCC3CCCO3)c(C(C)C)nc12 (stereo unspecified)	.	-3%	-9%	.	30%	-7%	.
O=c1c2cnn(-c3ccccc3)c2ncn1Cc1cccnc1	8%	17%	-5%	.	?	0%	.
Cc1ccc(NC(=O)C2CCCN(S(=O)(=O)c3cnc[nH]3)C2)c(Br)c1 (stereo unspecified)	-7%	19%	19%	i	22%	2µM*	1
COc1ccc(NC(=O)C2CC(=O)N(C(C)C)C2)cc1 (stereo unspecified)	-11%	-4%	-8%	.	-11%	3%	.
COc1ccc(C(C)=O)cc1COc1cccnc1[N+](=O)[O-]	-14%	-5%	?	-5%	1%	?	-6
CC(=O)c1cccc(NS(=O)(=O)c2ccc(N/C=C/C(=O)c3ccc(F)cc3)cc2)c1	-27%	?	11µM*	?	?	?	-20
O=C(NN1C(=O)c2ccccc2NC1c1ccoc1)c1ccccc1 (stereo unspecified)	-7%	84%	4%	i	49%	.	.
Cc1ccc(C(=O)OCC(=O)Nc2c(C)n(C)n(-c3ccccc3)c2=O)cc1[N+](=O)[O-]	-16%	17%	21%	-16%	23%	7%	.
O=C(CSc1nnc(Nc2ccccc2)s1)Nc1cccc(S(=O)(=O)N2CCCCC2)c1	-30%	?	?	?	45%	11µM*	?
CC1CC(=O)N(C)c2cc([N+](=O)[O-])ccc2N1 (stereo unspecified)	-11%	37%	12%	i	32%	.	.
CCOc1ccc(NC(=O)Nc2ccc(Br)cn2)cc1	-6%	44%	7%	i	256%	-2%	.
Cc1cccc(OCC(=O)Nc2ncn[nH]2)c1C	.	84%	17%	.	108%	-1%	.
O=C(NC(=S)Nc1ccc(N2CCCC2)cc1)c1ccccc1[N+](=O)[O-]	-9%	69%	-6%	-3%	4%	?	2
N=Nc1c(O)n(CC(=O)Nc2ccccc2)c2ccccc12	.	?	0%	.	34%	2.5µM*	24
COc1ccc(S(=O)(=O)n2nc(-c3ccc(Cl)cc3)cc2N)cc1OC	-16%	.	?	-24%	?	-1%	.
O=C(O)C1(P(=O)(c2ccc(Cl)cc2)c2ccc(Cl)cc2)CCCC1	.	-3%	19%	.	31%	7%	.
Cc1c(OC(C)C(=O)N[C@H](C(=O)O)c2ccccc2)ccc2c3c(c(=O)oc12)CCCC3 (stereo partly specified)	-7%	?	0%	-8%	?	10µM*	-5
Cc1cc(C)n(S(=O)(=O)c2cc(C(=O)O)c(Cl)cc2Cl)n1	-6%	0%	21%	i	.	?	10
C[C@@H]1CN([C@@H](C)CO)C(=O)CCCn2nncc2CO[C@@H]1CN(C)S(=O)(=O)c1ccccc1F	-8%	.	.	i	.	.	.
CN(C)c1ccc(C(CNC(=O)c2ccccc2)c2c[nH]c3ccccc23)cc1 (stereo unspecified)	.	?	?	.	?	13µM*	?
CC(=O)Nc1ccc(NC(=O)C(Cc2ccccc2)N2Cc3ccccc3C2=O)cc1 (stereo unspecified)	-12%	.	.	i	.	.	.
O=C(/C=C/c1ccc(Cl)c([N+](=O)[O-])c1)Nc1cccc(NC(=O)c2ccco2)c1	.	12µM*	-26%	.	?	18µM*	8
Cc1ccc(-c2noc(C3CCCN(C(=O)c4ccccc4Br)C3)n2)o1 (stereo unspecified)	-6%	?	-19%	i	1%	?	-10
CC(=O)OC/C=C(\C)CC/C=C(\C)CC/C=C(\C)CC/C=C(\C)CC/C=C(\C)CC/C=C(\C)CC/C=C(\C)CC/C=C(\C)CCC=C(C)C	0%	.	.	i	.	.	.
CC(C)Cn1c(N)c(C(=O)COC(=O)c2ccc3ccccc3n2)c(=O)n(C)c1=O	-11%	-17%	?	i	4.1µM*	10µM*	-6
SMILES	Vaccinia Venus	Pf growth 48h	HCV inh	VACV mCherry inh	Pf growth 96h	NS1 function inh	NS1 inh valid
Cc1nc2c(-c3ccc(F)cc3)c(C)nn2c(C)c1CCC(=O)N1CCC(Cc2ccccc2)CC1	-14%	.	-10%	i	?	7.1µM*	-33
COc1ccc(OCC(=O)N2CCN(Cc3cc(=O)n4nc(-c5ccc(OC)cc5)sc4n3)CC2)cc1	-30%	.	.	-10%	.	.	.
CCOC(=O)C1=NOC2C(=O)N(c3ccc(Cl)cc3Cl)C(=O)C12 (stereo unspecified)	-7%	28%	17%	3%	-6%	.	.
Cc1ccccc1NS(=O)(=O)c1cc(C(=O)NCCC2=CCCCC2)ccc1Cl	.	?	?	.	?	16%	.
Cc1ccccc1-c1nc2cc(NC(=O)C3CC3)ccc2o1	0%	81%	?	-15%	-15%	-90%	.
CCCCCCCCN=Cc1c(O)[nH]c(=O)[nH]c1=O	3%[7.34 µM]	25%	-6%	i[7.34 µM]	-14%	-1%	.
O=c1cc(O)cc(/C=C/c2ccc(O)c(O)c2)o1	.	.	.	.	.	6.3µM*	38
O=C(NCC1CCCO1)C1CCN(S(=O)(=O)c2cccc3cccnc23)CC1 (stereo unspecified)	-14%	5%	14%	2%	?	13%	.
CCOC(=O)C1=C(c2ccccc2)N=c2s/c(=C\c3ccc(O)cc3)c(=O)n2C1c1cccs1 (stereo unspecified)	i	2.9µM*	10µM*	54%	2.6µM*	7.1µM*	-15
O=C(CN1C(=O)c2cccc3cccc1c23)NCc1ccc2c(c1)OCO2	.	.	-18%	.	.	-6%	.
O=C(c1ccccc1)N1CCN(c2n[nH]c(=O)[nH]c2=O)CC1	.	-2%	9%	.	0%	.	.
Cc1c(NC(=O)c2ccc(N3CCCC3)c([N+](=O)[O-])c2)cccc1-c1nc2ccccc2s1	-16%	10µM*	?	i	?	2µM*	11
COc1ccc(C(=O)CSc2nc3c(c(=O)n(C)c(=O)n3C)n2C)cc1	.	7%	.	.	-29%	?	.
COc1ccc(NC(=O)C(=O)Nc2cccc3cccnc23)c(OC)c1	.	74%	-2%	.	?	7%	.
O=C(Nc1ccc(F)cc1)Nc1csc2ccccc12	?	?	2%	?	?	-2%	.
CC(C)(C)C1CCc2onc(C(=O)Nc3ccc(F)cc3F)c2C1 (stereo unspecified)	-8%	4%	.	i	-16%	?	?
CCc1ccc(C2=NN(CCC(=O)NCCc3ccc(OC)c(OC)c3)C(=O)CC2)cc1	-12%	.	.	-11%	.	.	.
COc1cc(C2C3C(=O)N(Cc4ccccc4)C(=O)C3ON2c2ccccc2)cc(OC)c1OC (stereo unspecified)	-12%	?	-22%	.	?	11µM*	?
